NIH3T3 tox: kills NIH 3T3 cells; Potency, µM (series often up to 96.7 µM), for the others: top-dose activity change, negative = cytotoxicity, most hits filed as inhibitors; hit rate 4.3% among 94,000; NIH 3T3 viability, CellTiter-Glo ATP luminescence, 48-72 h; note: nearly all actives have a fitted effect of over 55% in size
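Luminescent ATP readout (CellTiter-Glo, 10 min RT) after 48 or 72 hr compound exposure of NIH 3T3 cells seeded at 400 cells/well in 1536-well format; quantitative HTS.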
FLuc inh: inhibitors of firefly (Photinus pyralis) luciferase | Potency, µM (top dose mostly 115 µM), usual class: inhibitors | hit rate 2.5% among 76,000 | P08659 | purified P. pyralis luciferase, luminescence, biochemical; note: nearly all actives have a fitted effect of over 65% in size
Target sequence (P08659 whole entry, looked up): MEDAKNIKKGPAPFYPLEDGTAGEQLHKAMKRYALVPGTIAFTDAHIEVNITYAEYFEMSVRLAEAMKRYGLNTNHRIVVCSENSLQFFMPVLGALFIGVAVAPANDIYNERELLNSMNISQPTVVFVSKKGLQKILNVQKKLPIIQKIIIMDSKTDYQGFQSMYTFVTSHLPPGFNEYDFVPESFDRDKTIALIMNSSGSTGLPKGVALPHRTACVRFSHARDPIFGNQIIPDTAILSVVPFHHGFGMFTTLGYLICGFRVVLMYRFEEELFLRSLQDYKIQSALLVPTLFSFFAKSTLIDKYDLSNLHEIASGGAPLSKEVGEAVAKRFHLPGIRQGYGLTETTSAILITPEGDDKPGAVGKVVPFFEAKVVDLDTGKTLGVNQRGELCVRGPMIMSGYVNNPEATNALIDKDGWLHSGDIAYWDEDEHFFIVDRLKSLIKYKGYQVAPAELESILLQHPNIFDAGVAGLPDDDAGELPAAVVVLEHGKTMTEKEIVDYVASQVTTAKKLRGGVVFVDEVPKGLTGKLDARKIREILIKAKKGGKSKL
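FLuc 10nM, D-luciferin 10uM, ATP 10uM, Mg acetate 10mM, Tris acetate pH 7.5, Tween/BSA; cpd qHTS; enzyme added last; CCD luminescence.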
HEK cytotox: kills HEK 293 cells | HEK 293 viability, ATP luminescence (CellTiter-Glo), 48-72 h | Potency, µM (highest dose often 115 µM), without a hit: at the highest dose activity change, negative = cytotoxicity, actives largely listed as inhibitors | hit rate 6.6% among 94,000 | AID 1345083; note: nearly all actives have a fitted effect of over 60% in size
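Viability of HEK 293 cells, plated at 250 cells/well, was judged by cellular ATP after compound treatment for 48 or 72 hr. Luminescence was imaged 10 min after CellTiter-Glo addition at room temperature.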
GPT2 inhibitor: GPT2 alanine aminotransferase inhibition. hit rate 0.25% among 100,000. Potency, µM (highest dose often 57.7 µM), without a hit: at the top dose activity change, negative = inhibition, actives largely listed as inhibitors. AID 1671188. Q8TD30. Recombinant GPT2, coupled pyruvate oxidase/HRP Amplex Red fluorescence; note: nearly all actives have a fitted effect of over 60% in size
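Fluorescence read-out: pyruvate from GPT2 turnover coupled to pyruvate oxidase, HRP and Amplex Red (0.2mM ThPP, 0.2U/mL PO and HRP, 50uM Amplex final). Substrates 250uM a-KG, 2mM L-alanine; enzyme 10ng/uL; 30 min RT.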
NPR1 antag: antagonists of human natriuretic peptide receptor Npr1; P16066; HEK293 hNpr1 GloSensor cGMP, ANP-stimulated luminescence; Potency, µM (highest dose often 46.3 µM), without a hit: at the highest dose activity change, negative = inhibition, hits mostly inhibitors; hit rate 1.6% among 76,000; AID 1347048; calls by dose curve; note: nearly all actives have a fitted effect of over 60% in size
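Compound pre-incubated 30 min at room temperature on GloSensor-loaded HEK293 cells stably carrying hNpr1 and the pGS-40F cGMP biosensor. Stimulation uses hNppA at 0.1 nM final; luminescence is taken at baseline and 20 min post-agonist.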
An asterisk follows results filed as active; i = inactive; ? = inconclusive; . = not tested or not shown; [ ] = another dose, or the depositor's remark. Sampled rows, rich in hits. Any-hit rate of the full collection: about 10%. Unless noted, calls come from the whole dose curve; as a rule, active = well fitted curve in the direction sought with a large enough effect; inconclusive = small, poorly fitted or top-dose-only effect, or another doubt; inactive = no such curve, though single readings can be large; an effect the other way counts as inactive or inconclusive. % is set by controls: 0 for no effect and ±100 for the full control effect; potency is the fitted concentration of half-maximal effect.

SMILES | NIH3T3 tox | FLuc inh | HEK cytotox | GPT2 inhibitor | NPR1 antag
COC(=O)CNC(=O)c1nc(-c2cc(Cl)cc(Cl)c2)c2ccccn12 | -15% | i | 35µM* | -11% | -25%
Cn1c2c(c3cc(F)ccc31)CN(C(=O)Nc1cccc(Cl)c1)CC2 | 20µM* | ? | ? | 5% | ?
CC(=O)c1[nH]c(C)c(C(=O)N2CCC3(CC2)[C@H](O)C[C@@H]3OCCO)c1C | -7% | i | -13% | -9% | -1%
O=C(NCCC1=CCCCC1)c1cc2n(n1)CC(c1ccc3c(c1)OCO3)OC2 (centres undefined) | ? | i | 71µM* | i | ?
COc1ccccc1CC(=O)Nc1ccc2ncnc(N3CCCC3)c2c1 | -19% | i | ? | i | -3%
CC1(C)CN(C(=O)c2ccccc2Oc2ccccc2)CC1(C)O (centres undefined) | 0% | i | -13% | 3% | 5%
COc1ccccc1Nc1ccnc(N2CCCC(C(=O)NCc3cccc(Cl)c3)C2)n1 (centres undefined) | 13µM* | . | ? | i | .
O=C(NC1CCCN(c2ccnc3ccnn23)C1)c1ccc(C(F)(F)F)cc1 (centres undefined) | ? | . | 28µM* | -9% | .
O=C1Nc2ccc(-c3ccccc3F)cc2C(=O)N2CCN(C(=O)c3ccco3)C[C@@H]12 | ? | i | ? | 0%[88.5 µM] | 1%[70.6 µM]
O=C(O)c1ccc(-n2nc(-c3ccccc3O)nc2-c2ccccc2O)cc1 | . | . | . | i | .
Cc1ccc(-c2nnc3ccc(NC4CCCCC4)nn23)nc1 | ? | i | 71µM* | -5%[88.5 µM] | -17%[70.6 µM]
CC1=C[C@@H](CN2CCN(c3ccccn3)CC2)[C@H](C(C)C)C[C@H]1Cc1nnc(-c2cncn2C)o1 | ? | i | 32µM* | 2% | -2%
O=C1Nc2ccccc2CC12CCN([S+](=O)([O-])c1cccc(C(F)(F)F)c1)CC2 | -24% | i | ? | 2% | 16%
O=C(NCC1CC1)c1cccc(OC2CN(Cc3ccc(F)cc3F)C2)c1 | ? | i | ? | i | -15%
CNCCN1C(=O)CC[C@H]2CN(C(=O)NCc3ccccc3)CC[C@H]21 | 2% | i | -8% | 3% | 23%
CCc1cccc(NC(=O)CN2C(=O)NC(c3ccc(C)cc3)C3=C2COC3=O)c1 (centres undefined) | ? | i | 28µM* | i | -16%
CNC(=O)c1cccc(-c2cnc3[nH]cc(CC(=O)N(C)C)c3c2)c1 | ? | ? | ? | 3%[88.5 µM] | 5%[70.6 µM]
Cc1cc(C)cc(-c2ccc(CN3CCCC3C(=O)NCc3cccc(F)c3)cc2)c1 (centres undefined) | ? | . | ? | -26% | .
O=C(NCc1cccc(F)c1)C1CCN(c2nccc(Nc3ccccc3Cl)n2)CC1 | ? | . | 45µM* | i | .
CCOc1ccc(CN2CCC(c3nnc(Cn4cncn4)n3C)CC2)cn1 | -6% | i | -16% | i[11.5 µM] | 3%
CCN(CC)CCCS(=O)(=O)N[C@H](CCc1ccccc1)c1nc(Cc2ccc(Br)cc2)no1 | . | . | . | i | .
Cc1nc2ccc(C(=O)NCc3cccnc3Oc3ccccc3C)cc2[nH]1 | 50µM* | i | ? | i | -20%
O=C(c1ccc(Cl)cc1)N1CC2(CCCN(Cc3cccnc3)C2)Cc2ccccc21 (centres undefined) | ? | . | 40µM* | -1% | .
CC(C)c1ccc(CC(=O)N2CCCc3ncc(C(=O)NCCc4ccccn4)cc32)cc1 | ? | i | ? | i | -14%
CCc1nnc(NC(=O)Cn2nc3c(cc2=O)CCCCC3)s1 | i | i | 0% | -5% | 5%
SMILES | NIH3T3 tox | FLuc inh | HEK cytotox | GPT2 inhibitor | NPR1 antag
O=C(O)Cc1cccc(OCCCN(Cc2cccc(C(F)(F)F)c2Cl)CC(c2ccccc2)c2ccccc2)c1 | . | . | . | 24µM* | .
CC1(c2ccccc2)N(Cc2ccc(O)cc2)C(=O)OC12CCN(C(=O)c1cccnc1)CC2 (centres undefined) | 32µM* | i | i | 4% | 3%
COc1ccccc1-c1cccc(CN2CCC(N[S+](=O)([O-])c3cccs3)CC2)c1 | ? | . | ? | 3% | .
COCCN1CCNc2nc(COc3ccc(C(C)C)cc3)n(Cc3ccccc3)c2C1=O | ? | i | 63µM* | 1% | 0%
COc1ccccc1CN1CCN(C(=O)c2ccc(CCC(C)(C)O)cc2)CC1 | -6% | i | 2% | -6% | -4%
Cc1cccc2[nH]c(CCNC(=O)C3CCC(=O)N(C4CCCCCC4)C3)nc12 (centres undefined) | 1% | i | ? | 1% | 2%
